Reference: PubChem BioAssay (NCI)
This is part of a sample that, as a whole, favours compounds with a hit. Of some 83,000 tested, about 20% had one in any assay.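 Single-concentration screen, 48 h exposure, 96-well plates. Endpoint: percent growth. Below 10 = active.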 Activity calls are given as the source filed them.

test system: HOP-92 NSCLC; experiment: NCI-60 one-dose screen, 48 h (100 = growth as untreated, 0 = no growth, -100 = all killed); details: 10 µM unless noted

Compound	growth
CCOc1ccccc1/C=N\Nc1ccc(S(=O)(=O)c2ccc(N/N=C/c3ccccc3OCC)cc2)cc1	88.9% (inactive)
Nc1ccc(Cl)c([N+](=O)[O-])c1	94% (inactive)
Oc1ccc(N=Nc2nccs2)c(O)c1	61.7% (inactive)
O=C(N[C@@H]1CCCc2ccccc21)[C@H](CCC(=O)N1CCN(C2CCCCC2)CC1)N1C(=O)[C@@H](N2C(=O)OC[C@@H]2c2ccccc2)[C@H]1/C=C/c1ccccc1	2.75% (active)
Cc1ccc(NC(=S)/N=c2/n(-c3ccccc3)nc3n2CCN3C2=NCCN2)cc1	75.3% (inactive)
CCCCC1COc2cccc3c2N1C=C/C3=C\C(=O)n1ccc2ccccc21 (stereo not drawn)	63.3% (inactive)
COc1cc(C)cc2oc3oc(=O)c(-c4nc5ccccc5s4)cc3c(=O)c12	76.1% (inactive)
O=C(Nc1ccccc1)Nc1ccc(C(=O)/C=C/c2ccc(N3CCCC3)cc2)cc1	73.8% (inactive)
COc1cc(C)cc2oc3oc(=N)c(C(=O)c4ccccc4)cc3c(=O)c12	94.9% (inactive)
CC[C@]12C=CCN3CC[C@@]4(c5ccc(OC)cc5N(C)[C@H]4[C@@](O)(C(=O)OC)[C@@H]1OC(=O)CCC(=O)N[C@H](Cc1c[nH]c4ccccc14)C(=O)OC)[C@@H]32	-56.7% [100 µM] (active)
CC(=O)OC[C@]12CC[C@@H]([C@@H](C)C(N)=O)[C@@H]1[C@H]1CC[C@@H]3[C@@]4(C)CC[C@H](OC(C)=O)C(C)(C)[C@@H]4CC[C@@]3(C)[C@]1(C)CC2	-83.1% [100 µM] (active)
O=c1c2c3c(sc2n2cnnc2n1Cc1ccccc1)CCCC3	89.8% (inactive)
COc1cc2c(c(OC)c1)C1c3cc(OC)ccc3NC(=O)N1CC2 (stereo not drawn)	80.6% (inactive)
O=c1cc(-c2ccccc2)oc2cc(OCc3cn(Cc4ccc(F)cc4)nn3)cc(O)c12	-3.35% [100 µM] (active)
CCN(CC)c1ccc2cc(NC(=O)OCCNC(=O)CCNC(=O)[C@H](CC(C)C)NC(=O)C(C)(C)NC(=O)C(C)(C)NC(=O)[C@H](CC(C)C)NC(=O)CCNC(=O)C(C)(C)NC(=O)[C@H](CC(C)C)NC(=O)CCNC(=O)[C@@](C)(CC)NC(=O)[C@H](C)NC(=O)CCNC(=O)C(C)(C)NC(=O)[C@H](C)NC(=O)[C@@H]3CCCN3C(=O)[C@@](C)(CC)NC(=O)[C@H](Cc3ccccc3)NC(=O)C3CCCN3C(=O)C(C)(C)NC(=O)C3CCCN3C(=O)C(C)(C)NC(C)=O)c(=O)oc2c1 (stereo partly drawn)	-95.8% (active)
CCCCCCCCCCCCCC[n+]1cccc(C(N)=O)c1	-26.8% (active)
CCOC(CNC(=O)c1cccc([N+](=O)[O-])c1)OCC	96.7% (inactive)
COc1ccc(/C=C/C=C\C(=O)c2ccc(-n3ccnc3)cc2)cc1	96.5% (inactive)
CCNc1cc2c(cc1Br)-c1ccccc1C2=O	84.9% (inactive)

Compound	growth
C[n+]1c(-c2ccccc2)c2cc(N)ccc2c2ccccc21	54.5% (inactive)
C/C=C/C1OC23CCCCC2C(C#N)(C(=N)O3)C1(C#N)C#N (stereo not drawn)	117% (inactive)
Fc1cc2[nH]ncc2c2c3c(c(-c4cn[nH]c4)nc12)CCCC3	-7.43% (active)
CCOC(=O)c1nn(C2CCCCO2)c2ccc(NC(=O)CN3CCCC3)cc12 (stereo not drawn)	106% (inactive)
Nc1nnc(CSc2nnc3n(Cc4ccccc4)c(=O)c4c5c(sc4n23)CCCC5)s1	70.6% (inactive)
O=S(=O)(NCc1ccccc1)c1ncnc2nc[nH]c12	117% (inactive)
c1cc2ccc1CNCCN1CCNCc3ccc(cc3)Oc3ccc(cc3)CNCCN(CCNCc3ccc(cc3)O2)CCNCc2ccc(cc2)Oc2ccc(cc2)CNCC1	-92.2% (active)
CS(=O)(=O)c1cccnn1	75.5% (inactive)
N=C(N)c1ccc(-c2ccc(-c3ccc(-c4cccs4)s3)s2)cc1F	94.8% (inactive)
CCCSc1nc(N)nc2nc[nH]c12	91.9% (inactive)
C[C@H]1[C@H](C)CC[C@]2(C(=O)O)CC[C@]3(C)C(=CC[C@@H]4[C@@]5(C)C/C(=C/c6cccnc6)[C@H](O)C(C)(C)[C@@H]5CC[C@]43C)[C@H]12	-3.06% [100 µM] (active)
O=C1CC(c2ccccc2)Cc2nc3ccc(Br)cc3cc21 (stereo not drawn)	40.1% (inactive)
C1=C[C@H]2O[C@@H]1c1ccc3[nH]ccc3c12	120% (inactive)
CCN(CC)c1ccc(/C=C/c2ccc3cc(C)ccc3[n+]2CC)cc1	-17.5% (active)
O=C(Nc1cc(F)cc2cccnc12)c1cnc(N2CCNCC2)cn1	49.1% (inactive)
C=CCCC1(C)NC(=O)NC1=O (stereo not drawn)	87.1% (inactive)
CC(=O)Nc1ccc2nc3ccc(NC(C)=O)cc3[n+](-c3ccccc3)c2c1	136% (inactive)
CCCCCN(CCCCC)CCCCCCCCN1CCCc2ccccc21	88% (inactive)
O=C(O)c1cccc(CN2CCN(c3cc4c(cc3F)c(=O)c(C(=O)O)cn4C3CC3)CC2)c1O	97% (inactive)
